Bioassay records as filed in PubChem.
In the library only some 15% were active in any assay of this set; here they are far more common.
RORg inh = inhibitors of mouse ROR gamma transcriptional activity; Potency, µM (highest dose often 53.6 µM), for the others: top-dose activity change, negative = inhibition, hits mostly inhibitors; P51450; Drosophila S2 Gal4-RORgamma UAS-luciferase reporter, 20 h; 5.4% of 310,000 active; also: nearly all actives have a fitted effect of over 60% in size
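Luminescence from a UAS-regulated Photinus luciferase reporter in stably transfected Drosophila Schneider cells is measured; decreased signal marks ROR gamma inhibition. Fusion expression is induced by 700 uM copper sulfate for 20 hr.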
12-LOX inh = inhibitors of human 12S-lipoxygenase ALOX12. P18054. purified 12hLO, xylenol orange hydroperoxide absorbance. Potency, µM (doses to about 108 µM), for the others: at the top dose activity change, negative = inhibition, actives largely listed as inhibitors. 1.1% of 580,000 active. AID 1671190
Target sequence (P18054 whole entry, looked up): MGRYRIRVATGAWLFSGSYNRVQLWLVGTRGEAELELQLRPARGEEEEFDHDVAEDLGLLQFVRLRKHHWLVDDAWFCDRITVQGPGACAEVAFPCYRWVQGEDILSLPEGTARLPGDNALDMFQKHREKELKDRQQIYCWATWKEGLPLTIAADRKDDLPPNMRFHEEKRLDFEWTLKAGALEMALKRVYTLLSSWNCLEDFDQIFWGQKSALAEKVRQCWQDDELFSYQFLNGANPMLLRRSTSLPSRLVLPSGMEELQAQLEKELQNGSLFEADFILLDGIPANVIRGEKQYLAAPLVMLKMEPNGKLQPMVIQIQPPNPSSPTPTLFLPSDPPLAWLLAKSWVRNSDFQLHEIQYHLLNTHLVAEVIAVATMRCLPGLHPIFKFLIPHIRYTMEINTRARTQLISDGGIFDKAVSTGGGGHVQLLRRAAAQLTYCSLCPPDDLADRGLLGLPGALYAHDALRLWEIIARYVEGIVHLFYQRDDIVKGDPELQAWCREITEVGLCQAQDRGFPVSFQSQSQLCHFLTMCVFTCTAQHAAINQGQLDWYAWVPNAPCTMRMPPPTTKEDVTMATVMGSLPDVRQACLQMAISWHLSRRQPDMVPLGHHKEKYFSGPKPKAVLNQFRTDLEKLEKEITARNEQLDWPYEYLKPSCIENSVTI
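Purified human 12hLO (150 nM final) in 25 mM Hepes, 0.01% Triton X-100, pH 7.0 was preincubated 15 min at room temperature with compound. Then 40 uM arachidonic acid was added, 30 min. Hydroperoxide was read by Fe-XO absorbance ratio 573/405 nm.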
TDP1 cell noCPT = qHTS for Inhibitors of human tyrosyl-DNA phosphodiesterase 1 (TDP1): qHTS in cells in absence of CPT; DT40 Tdp1-/- hTDP1 cells, no CPT, ATP luminescence, 48 h; 15% of 420,000 active; Potency, µM (series often up to 46.2 µM), without a hit: at the top dose activity change, negative = growth inhibition, most hits filed as inhibitors; also: nearly all actives have a fitted effect of over 55% in size
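Compound effects on proliferation are scored in DT40 Tdp1-/-;hTDP1 cells in the absence of CPT. ATP levels (CellTiter-Glo luminescence) are recorded after a ≥48 hr, 37 °C incubation.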
ELG1 DNA repair = inhibitors of ELG1-dependent DNA repair in HEK293T cells. 2.3% of 330,000 active. Potency, µM (doses to about 46.1 µM), without a hit: at the top dose activity change, negative = inhibition, actives largely listed as inhibitors. AID 504467. HEK293T ELG1-luciferase reporter, luminescence, 16 h; DNA damage induced by 5-fluorouridine; also: nearly all actives have a fitted effect of over 55% in size
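HEK293T cells expressing luciferase-tagged ELG1 (2,000/well) received 5-Fluorouridine plus compound or DMSO for 16 hr at 37 °C. Luciferase was read by ONE-Glo luminescence after 30 min at room temperature.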
DT40 TDP1 CPT = DT40-hTDP1 cell growth loss with CPT; chicken DT40 Tdp1-/-;hTDP1 cells + 20 nM CPT, ATP luminescence, 48 h; Potency, µM (doses to about 46.2 µM), without a hit: at the highest dose activity change, negative = growth inhibition, actives largely listed as inhibitors; 12% of 420,000 active; AID 686979; also: nearly all actives have a fitted effect of over 55% in size
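Cell growth measured by CellTiter-Glo luminescence after a minimum 48 h, 37 C compound exposure with 20 nM CPT in Tdp1-knockout DT40 cells stably expressing hTDP1, seeded 400/well; qHTS titration format.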
Gal4-VP16 FLuc = Gal4-VP16 reporter inhibition counter-screen; Potency, µM (series often up to 53.6 µM), without a hit: at the top dose activity, negative = inhibition, actives largely listed as inhibitors; Drosophila S2 Gal4-VP16 UAS-luciferase, luminescence, 20 h; 3.5% of 310,000 active;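 also: Gal4-VP16 expression switched on by copper sulfate through the metallothionein promoter; nearly all actives have a fitted effect of over 50% in size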
Numbers without * were called inactive; ? = inconclusive; . = no result given; [ ] = another dose, or the depositor's remark. Calls follow the shape of the dose curve; as a rule, active = well fitted curve in the direction sought with a large enough effect; inconclusive = small, poorly fitted or top-dose-only effect, or another doubt; inactive = no such curve, though single readings can be large; an effect the other way counts as inactive or inconclusive. % is scaled to controls: 0 for no effect and ±100 for the full control effect; potency is read from the fitted curve at half-maximal effect.

SMILES | RORg inh | 12-LOX inh | TDP1 cell noCPT | ELG1 DNA repair | DT40 TDP1 CPT | Gal4-VP16 FLuc
O=C(Nc1cc2c(cc1Sc1ccccc1)OCCO2)c1ccc2c(c1)OCCCO2 | . | 3% | . | . | . | .
NC(=S)N/N=C/c1cc([N+](=O)[O-])ccc1OCCOc1ccccc1 | -32% | 0% | -30% | 24% | -16% | -12%
COc1ccc(N2CCN(S(=O)(=O)c3ccc4c(c3)CC(C)N4C(C)=O)CC2)cc1 (configuration not stated) | . | -16% | ? | . | 6.5µM* | .
Cc1cc(N=Cc2c(O)n(-c3ccc(C)c(C)c3)c(=O)c3ccccc23)no1 | 18% | -24% | . | ? | . | 3%
O=C1CCSC2(C(=O)N(Cc3ccc(F)cc3)c3ccccc32)N1c1ccccc1 (configuration not stated) | . | -6% | 8.2µM* | . | 7.3µM* | .
Cc1ncc2c(c1CNC(=O)c1ccccc1-c1ncc[nH]1)CCNC2 | . | 18% | . | . | . | .
OC(c1ccccc1)(c1ccccc1)C1CCN(C(=S)NC2CCCC2)CC1 | 20µM* | ? | ? | -12% | ? | 18%[10 µM]
CCN(CC)c1ccc(NC(=O)COc2ccccc2C)cc1S(=O)(=O)Nc1ccccc1OC | -4% | ? | 15µM* | 2% | ? | -9%
CCCCCCCN1C(Nc2ccccc2)=NC[C@@H]1Cc1ccccc1 | -34% | -6% | 18µM* | -23% | ? | -6%
Cc1ccc(Cn2c(Sc3ncccn3)nc3c2c(=O)[nH]c(=O)n3C)cc1 | 0%[0.365 µM] | ? | 16µM* | ? | ? | .
Cc1cccc(C)c1NC(=O)N1CCN(c2nc3ccccc3s2)CC1 | ? | -39% | ? | 19% | 12µM* | -1%
Cc1cc(NC(=O)c2ccccc2F)n(-c2nc3ccccc3[nH]2)n1 | 1.1µM* | 3% | ? | 16µM* | ? | 4.5µM*
CCC(Oc1ccccc1)C(=O)Nc1ccc(OCc2cc(=O)n3ccc(C)cc3n2)cc1 (configuration not stated) | . | -14% | 18µM* | . | ? | .
CCN(C(=O)Cn1c(C(=O)OC)cc2sccc21)c1cccc(C)c1 | . | -4% | ? | . | 23µM* | .
CCc1c(C(=O)NCCC23CC4CC(CC(C4)C2)C3)csc1C | . | 7% | . | . | . | .
CC(Sc1nc2ccccc2c(=O)n1C)C(=O)NC1CCCCC1C (configuration not stated) | . | . | 2.3µM* | 8% | 4.1µM* | .
COc1ccccc1CN1CCC2(CC1)CCN(C(=O)c1cccc(F)c1)CC2 | -29% | 1%[57.4 µM] | 1% | . | -3% | -4%
O=C(Nc1ccc(Cl)c(Cl)c1)C1CCCN(c2ncnc3nc[nH]c23)C1 (configuration not stated) | . | -8% | . | . | . | .
O=C1c2ccccc2C(c2nnnn2-c2ccc3c(c2)OCCO3)N1CCc1ccccc1F (configuration not stated) | . | -27% | ? | . | 15µM* | .
CCCCN1C(=O)C2(CCN(C(=O)CC(C)(C)C)CC2)Nc2ccccc21 | . | 61% | . | . | . | .
CCOC(=O)c1c(-c2ccc(OC)c(OC)c2)csc1NC(C)=O | . | -14% | . | . | . | .
COc1cc(NC(=O)COC(=O)/C=C/c2c(C)nn(-c3ccc(F)cc3)c2Cl)cc(OC)c1 | 31% | -5% | ? | ? | -76% | -5%
Cc1ccc(Nc2nc(=O)[nH]nc2C)cc1 | -2% | 17% | 2% | -3% | -18% | 1%
CC(C)Cc1noc(CN(C)C(=O)c2cc(C(C)C)n3ncnc3n2)n1 | . | 43% | . | . | . | .
CCOC(=O)c1cc(C(=O)OCC)cc(-n2cc(O)c(C(=O)OCC)n2)c1 | ? | 5% | ? | -24% | ? | 11µM*
SMILES | RORg inh | 12-LOX inh | TDP1 cell noCPT | ELG1 DNA repair | DT40 TDP1 CPT | Gal4-VP16 FLuc
CS(=O)(=O)N1CCn2cc(C(=O)Nc3ccc(Cl)cc3Cl)nc2C1 | . | -2%[6.33 µM] | . | . | . | .
COC(=O)[C@@]12C[C@@H](CC(=O)NCc3ccccc3)C(=O)N(Cc3ccc4c(c3)OCO4)C1=CCC(C)(C)C2 | . | -4% | 16µM* | . | 16µM* | .
C=CCn1c(-c2ccc(=O)n(Cc3ccccc3)c2)n[nH]c1=S | -27% | . | . | 0% | . | -9%
COc1ccc(CNC(=O)c2ccc3nc(C(C)C)oc3c2)cc1OC | . | ? | ? | . | 23µM* | .
CN1C(=O)C(CC(=O)NC2CCCCC2)=C2CCCCC21 (configuration not stated) | . | 49% | . | . | . | .
COc1cccc(C=NNC(=S)NC2CC3CCC2C3)c1O (configuration not stated) | . | -1% | . | . | . | .
CC(=O)N[C@@H]1CN(Cc2cccc(C#N)c2)C[C@H]1CO | . | 39% | . | . | . | .
CC(=O)N1N=C(c2ccc(C)cc2)CC1c1ccco1 (configuration not stated) | 36% | -4% | ? | ? | -27% | ?
CCCC(=O)c1ccc(O)cc1 | . | 16% | . | . | . | .
COc1ccccc1N1C(N)=NC(N)=NC1(C)C | 8% | 6% | ? | -10% | -10% | -12%
Cc1ccc(-n2c(O)c(C=NC3CCS(=O)(=O)C3)c3ccccc3c2=O)c(C)c1 (configuration not stated) | -8% | 19% | ? | 0% | 21µM* | -3%
COc1ccccc1NC(=O)c1cnn(-c2ccccc2)c1-n1cccc1 | . | -15% | 18µM* | . | 18µM* | .
COc1ccc(C2CC2/C(=N/O)c2ccccn2)cc1 (configuration not stated) | ? | -1% | ? | 6% | 13µM* | 3.2µM*
Cc1[nH]n(-c2ccccc2)c(=O)c1/C=N/NC(=O)c1cccc([N+](=O)[O-])c1 | 1µM* | 375% | 0.65µM* | 0% | 0.26µM* | 2.5µM*
COc1cc2c(-c3ccccc3C)nc3c(c(C)nn3-c3ccccc3)c2cc1OC | . | -18% | ? | . | 23µM* | .
c1ccc(-c2noc(-c3ccno3)n2)nc1 | 23% | 171% | -2% | ? | 2% | -1%
CCC(=O)NC(c1ccc(OC)cc1)c1cc(Cl)c2cccnc2c1O (configuration not stated) | -31% | 3% | 6.5µM* | -6% | 5.8µM* | 2%
COc1ccc(C(=O)N2CCCC(C(=O)NCc3ccccc3)CCNC(=O)CC2)cc1F (configuration not stated) | . | 17% | . | . | . | .
COc1ccc(-c2nc(SC(C)C(=O)NCC(C)C)n[nH]2)c(OC)c1 (configuration not stated) | . | -25% | . | . | . | .
